In PubChem BioAssay (NCI):
About 79,000 compounds went through this panel and 15% of them were active in at least one assay; those are over-represented in the sample as a whole. Cut-off read from the data, not from the text of the source: active = growth inhibition above about 70%; inactive = the rest.

What was measured:
[1] = NCI Yeast Anticancer Drug Screen. Data for the rad50 strain (AID 155);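 note: 0% = growth of vehicle-only cultures of the same strain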; settings: S. cerevisiae rad50 strain growth inhibition; at 50.0 µM; active compounds read high
Summary of the method: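 Yeast carrying a defined DNA repair defect were exposed to test compounds, and growth was compared with vehicle-treated controls to give percent inhibition.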

[2] = NCI Yeast Anticancer Drug Screen. Data for the mec2-1 strain (AID 157); settings: S. cerevisiae mec2-1 strain, at 50.0 µM, active compounds read high
Summary of the method: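 Vehicle-treated cultures served as reference for growth inhibition of compound-exposed mec2-1 yeast.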

[3] = NCI Yeast Anticancer Drug Screen. Data for the sgs1 mgt1 strain (AID 161);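 note: 0% = growth of cultures given vehicle only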; settings: S. cerevisiae sgs1 mgt1 strain, at 50.0 µM, active compounds read high
Summary of the method: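 Read-out: growth inhibition vs vehicle controls. Cells: mutant yeast strain deficient in DNA damage repair.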

[4] = NCI Yeast Anticancer Drug Screen. Data for the cln2 rad14 strain (AID 165);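 note: 0% = growth equal to vehicle treated cultures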; settings: S. cerevisiae cln2 rad14 strain, at 50.0 µM, active compounds read high
Summary of the method: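 Each compound was tested on cln2 rad14 yeast. Inhibition of growth was calculated against vehicle-exposed controls.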

[5] = NCI Yeast Anticancer Drug Screen. Data for the bub3 strain (AID 167); settings: S. cerevisiae bub3 mutant strain, at 50.0 µM, active compounds read high
Summary of the method: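 Compounds were applied to a genetically altered yeast strain carrying a cell-cycle control defect. Growth inhibition was scored against vehicle-treated controls.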

[6] = NCI Yeast Anticancer Drug Screen. Data for the mlh1 rad18 strain (AID 175); settings: S. cerevisiae mlh1 rad18 strain growth inhibition; at 50.0 µM; active compounds read high
Summary of the method: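 Vehicle-treated cultures served as the reference for growth inhibition in a yeast strain carrying DNA damage repair alterations exposed to each compound.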

Measured: growth inhibition

Cc1cc(-c2ccccc2)nc(Nc2cc3ccccc3[nH]2)n1
inactive: [1] -8.6% | [2] 13.2% | [3] -17.6% | [4] 0.05% | [5] -4.25% | [6] 0.4%

O=C1C=C(NCCCCC2CCCCC2)c2ccccc2C1=O
inactive: [1] 11.8% | [2] -3.25% | [3] 0.15% | [4] 11.2% | [5] -9.3% | [6] -4.6%

COc1cc2oc3cc(=O)cc4oc(-c5ccccc5)cc(c2c2c1CCC(c1ccccc1)O2)c43 (stereo not given)
inactive: [1] 6.75% | [2] 7.9% | [3] -17.4% | [4] 3.6% | [5] -8.7% | [6] -10.2%

Nc1ncnc2nc(N3CCN(CCO)CC3)[nH]c12
inactive: [1] 9.45% | [2] -8.75% | [3] -34.1% | [4] -29.5% | [5] -26.2% | [6] -12.5%

O=C(O)C1CCOCC1
inactive: [1] 9.9% | [2] 0.7% | [3] 2.35% | [4] 4% | [5] 15.2% | [6] -0.4%

CCCC[N+](C)(C)CC[N+](C)(C)CCCC
inactive: [1] 4.25% | [2] -14.9% | [3] -10% | [4] -36.3% | [5] -1.4% | [6] -16.2%

O=NN(CCCl)C(=O)NC1CCC(CC(=O)O)CC1 (stereo not given)
inactive: [1] 19.1% | [2] 6.1% | [3] -9.25% | [4] -8.7% | [5] 2.9% | [6] -6.85%

COc1cc(C=O)cc([N+](=O)[O-])c1O
inactive: [1] -2.2% | [2] -9.75% | [3] -2.2% | [4] 1.05% | [5] -0.45% | [6] -6.1%

CN1CCCN(C(=O)N(c2ccccc2)c2ccccc2)CC1
inactive: [1] -19.3% | [2] -12.8% | [3] 7.45% | [4] -3.6% | [5] -5.65% | [6] 7.4%

Cc1ccc2nc[nH]c2c1
inactive: [1] 0.35% | [2] -21.9% | [3] -10.8% | [4] -11.4% | [5] 4.05% | [6] 14.6%

CNCC1OC(OC)C2OC(C)(C)OC12 (stereo not given)
inactive: [1] -5.05% | [2] 5.1% | [3] 8.15% | [4] -25.5% | [5] -21.1% | [6] 5.05%

CC1CNC(=S)O1 (stereo not given)
inactive: [1] -18.2% | [2] -15.5% | [3] 5.05% | [4] -7.05% | [5] -32.1% | [6] -16.7%

COc1ccc(C=Nc2ccc(C(=O)O)cc2)cc1
inactive: [1] 0.5% | [2] 9.35% | [3] 1.45% | [4] -2.25% | [5] 13.9% | [6] -6.25%

O=C1c2ccccc2C(=O)N1/N=C\c1ccc(O)cc1
inactive: [1] 6.8% | [2] -3.6% | [3] 7.6% | [4] 12.9% | [5] 0.95% | [6] 33.5%

COC(=O)NC1C(=O)CCC(=O)C1C(N)=O (stereo not given)
inactive: [1] -23.4% | [2] -7.65% | [3] -17.4% | [4] -17.5% | [5] -0.3% | [6] -12.4%

O=C(Nc1ccc2ncccc2c1)Nc1ccc2ncccc2c1
inactive: [1] 12.9% | [2] -12.8% | [3] 4.2% | [4] -4.85% | [5] -10.4% | [6] 21.4%

O=S(=O)(/N=c1/ccc(NS(=O)(=O)c2ccccc2)cn1O)c1ccccc1
inactive: [1] 25.5% | [2] 3.8% | [3] 18.1% | [4] -23% | [5] 10.6% | [6] 14.6%

c1ccc2c[n+](Cc3ccc4ccccc4n3)ccc2c1
inactive: [1] 13% | [2] -4.3% | [3] 4.05% | [4] -60% | [5] -9.9% | [6] 9.9%

CC(C)N1COC(c2ccccc2)C1 (stereo not given)
inactive: [1] 6.05% | [2] 0.35% | [3] -19.1% | [4] -17.9% | [5] -24.9% | [6] -26.1%

CCc1cn(C2CC(CO)C(CO)S2)c(=O)[nH]c1=O (stereo not given)
inactive: [1] -5.5% | [2] -33% | [3] 7.85% | [4] -6.4% | [5] -8.55% | [6] -6.7%
